Measurements taken from PubChem BioAssay AID1508602 (The Scripps Research Institute Molecular Screening Center, 2020).
Several values for one entry are separate records, joined by “and”; a condition that tells them apart may be missing. Equal values may be shown once. The campaign covered roughly 650,000 compounds. About 6,800 (1%) were called active. Shown is part of a subset that was picked to be rich in actives. Values without a mark were called inactive. Rule as the data show it: active = activation above about 4.9%; inactive = the rest.

These compounds were tested against G-protein coupled receptor 151 (Homo sapiens) (UniProt Q8TDV0) (assay: activators of human GPR151, primary screen, cell-based, PathHunter beta-arrestin, luminescence (AID 1508602;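 also: 0% = median of compound wells and 100% = cells with positive control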)). Details: PathHunter beta-arrestin GPR151 cells, at 11.2 µM, hits give high values.
G-protein coupled receptor 151 (Homo sapiens), sequence (Q8TDV0 whole entry, looked up): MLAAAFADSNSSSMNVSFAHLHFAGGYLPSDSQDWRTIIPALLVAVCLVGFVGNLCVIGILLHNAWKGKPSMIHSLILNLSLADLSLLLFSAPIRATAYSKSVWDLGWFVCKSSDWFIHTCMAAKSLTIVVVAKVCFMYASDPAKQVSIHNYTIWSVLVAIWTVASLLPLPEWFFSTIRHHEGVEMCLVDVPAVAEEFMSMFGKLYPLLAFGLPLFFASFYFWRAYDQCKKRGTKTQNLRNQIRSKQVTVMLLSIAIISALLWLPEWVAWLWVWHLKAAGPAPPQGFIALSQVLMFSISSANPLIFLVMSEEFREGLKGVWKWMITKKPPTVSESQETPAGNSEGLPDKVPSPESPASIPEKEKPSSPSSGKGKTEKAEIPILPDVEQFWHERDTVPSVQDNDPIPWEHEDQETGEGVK

Compound	activation
CC(C)CCSc1nc2c(c(=O)n1Cc1ccco1)C1(CCCCC1)Cc1ccccc1-2	16.5% (active)
O=C(CN1C(=O)NC2(CCCCCC2)C1=O)Nc1ccc(S(=O)(=O)N2CCCC2)cc1	1.73%
COc1cc2ccccc2cc1C(=O)Nc1nc2ccc3ccccc3c2s1	-1.09%
COc1cc2nc(-c3ccc(N4CCOCC4)nc3)nc(Nc3ccc(NC(C)=O)cc3)c2cc1OC	0.834%
COc1ccc(/C=N/NC(=O)CN(C)C(=O)c2ccccc2)cc1	-1.44%
CS(=O)(=O)N(CC(=O)Nc1ccc(F)cc1F)c1cc(Cl)c(Cl)cc1Cl	-0.649%
CC(=O)c1ccc(NC(=O)c2ccc(CN(c3ccc(C)c(C)c3)S(C)(=O)=O)cc2)cc1	5.09% (active)
COc1ccc(-c2noc(N3CCCC(C(=O)NCCCN4CCC(C)CC4)C3)n2)cc1 (configuration not stated)	-1.28%
Cc1ccc(S(=O)(=O)N/N=C/c2c[nH]c3ccc(Br)cc23)cc1	0.63%
COc1ccccc1-n1c(C)nc2cc(C(=O)NCc3ccc4c(c3)OCO4)ccc21	-0.911%
COc1ccc(CCNc2cc(C)nc3ncnn23)cc1	-0.69%
CCOC(=O)C1=C(C)N=c2s/c(=C\c3ccc(OC)c(Br)c3)c(=O)n2C1c1ccc2c(c1)OCO2 (configuration not stated)	3.22%
O=C1COc2cc(S(=O)(=O)CCC(=O)N3CCN(c4ccccc4F)CC3)ccc2N1	0.891%
COc1ccc(-c2csc3ncc(C(=O)N(C)C(C)C)c(=O)n23)cc1	1.24%
O=[N+]([O-])c1cccc(COC2=NS(=O)(=O)c3ccccc32)c1	0.739%
COc1ccc(NC(=O)C23CCC(C)(C(=O)C2)C3(C)C)c(OC)c1 (configuration not stated)	0.482%
CCNC(=O)n1cc(-c2ccnc3ccccc23)c(-c2ccncc2)n1	-0.919%
CCCS(=O)(=O)N1CCN=C1SCc1cccc(Cl)c1	-1.49%
Brc1ccc(-c2cc(-c3ccccc3)c3cc(Br)ccc3n2)cc1	1.18%
Cc1ccc2nc(SCc3ccccc3)nc(=O)n2c1	1.52%
COc1ccc(-c2noc(-c3ccc(Br)cc3)n2)cc1	-0.475%
COc1ccc(S(=O)(=O)Oc2ccc(Cl)c3cccnc23)cc1OC	2.28%

Compound	activation
COc1ccc(/C(=N/C(N)=S)Nc2ccccc2)cc1	-0.629%
COc1ccc(OC)c(/C=N/n2nnnc2N)c1	8.6% (active)
CC(=O)Nc1ccc2c(c1)CN(Cc1ccccc1)CO2	1.47%
COc1ccc(C(=O)COC(=O)C(Cc2ccccc2)NC(=O)c2ccco2)cc1 (configuration not stated)	6.4% (active)
COc1ccc(C(=O)N2CCCN(c3nc4cc(C)c(C)cc4cc3C#N)CC2)cc1OC	2.69%
CCCNC(=O)N1CCC2(CC1)OCc1ccccc1O2	-0.163%
COC(=O)CCCNC(=O)CC1C(=O)NCCN1Cc1ccc2ccccc2c1 (configuration not stated)	-0.306%
COc1ccc(O)c(C(=O)/C=C/c2ccc(F)cc2)c1	-1.75%
C=C(C)CSc1nc2sc3c(c2c(=O)n1-c1ccc(OC)cc1)CC(C)(C)OC3	5.02% (active)
COCCNC(=S)N1CCN(c2ccccc2OC)CC1	12.1% (active)
CCOC(C(=O)c1ccccc1)c1ccccc1 (configuration not stated)	-0.174%
O=C(Cc1cccs1)N1CCCCC1c1nc2ccccc2[nH]1 (configuration not stated)	0.204%
COC(=O)/C=C1/C(=O)Nc2ccccc21	-0.452%
CCCCCCOC(=O)c1ccc(-c2ccc(-c3ccc(C(=O)OCCCCCC)cc3)cc2)cc1	-1.7%
Cc1ccc(C(=O)NCc2nc3nc(C)cc(C)n3n2)cc1	0.459%
CCN(CC)CCNS(=O)(=O)c1ccc(Br)c(C)c1	0.131%
C/C(=N/N1CCN(Cc2ccc(C)cc2C)CC1)c1ccc([N+](=O)[O-])cc1	9.21% (active)
CC(=O)N(C)c1ccc(N=Cc2ccc3ccccc3c2)cc1	-0.522%
Cc1ccc(CNC(=O)CCCCCn2c(SCc3cc(=O)n4ccccc4n3)nc3ccsc3c2=O)cc1	1.39%
Fc1ccc(Nc2nc3ccccc3n3cnnc23)cc1	-0.0284%
COc1ccccc1N1CCN(C(=O)c2cc(-c3ccc(Cl)c(Cl)c3)nc3ccccc23)CC1	-0.435%
CN1CC(=O)N2CCN(C(=O)OCc3ccccc3)C[C@@H]2C1=O	5.14% (active)

Compound	activation
COCC(=O)Nc1c(I)c(C(=O)NCC(O)CO)c(I)c(C(=O)N(C)CC(O)CO)c1I (configuration not stated)	6.28% (active)
O=C1NC(=O)N(c2cccc(Br)c2)C(=O)/C1=C/c1cccc([N+](=O)[O-])c1	1.88%
COc1cc(-c2cc(-c3ccccc3)nc3sc(C(=O)O)c(N)c23)cc(OC)c1OC	0.0436%
Cc1ccc(C)c(OCCOCCNCCN)c1C	0.982%
CCCOc1ccc(-c2ccc(-c3noc(-c4ccc(OCC)cc4)n3)cc2)cc1	-1.32%
O=C(Cn1c(=S)nc2ccccn21)N1CCc2ccccc2C1	7.33% (active)
O=C(NCc1nc2ccccc2[nH]1)c1ccc2nc(-c3ccccc3)sc2c1	-1.41%
CC[n+]1c(/C=C/c2ccc(N(C)C)cc2)oc2ccccc21	-0.273%
COc1ccc(-c2nc(N)c3[nH]cnc3n2)cc1	-0.0768%
COCCN(C)Cc1ccc(OCC(O)CN(C)Cc2ccccc2)cc1 (configuration not stated)	2.19%
COCc1c(C(=O)N/N=C/c2cccc(F)c2)nnn1-c1nonc1N	-0.56%
Cc1c(C(=O)Nc2nnc(C3CC3)s2)oc2ccc(Br)cc12	-0.544%
O=C(C(Cc1ccccc1)N1Cc2ccccc2C1=O)N1CCOCC1 (configuration not stated)	-0.15%
O=C1NC(=O)C(=Cc2cc([N+](=O)[O-])cc(Br)c2O)C(=O)N1	0.835%
CCOC(=O)c1sc(NC(C)=O)c(C#N)c1C	-1.06% and -0.982%
CC(C)C[C@H]1NC(=O)[C@@H]2C[C@H](NCc3cc(F)ccc3F)CN2C1=O	-0.818%
CCCCC(CCCC)=N/N=C1\NC(=O)C(CC(=O)O)S1 (configuration not stated)	-1.58%
CCC(=O)N(CCC(Cc1ccccc1)c1ccc2c(c1)OCO2)Cc1ccc(OC(C)C)cc1 (configuration not stated)	6.12% (active)
O=C(Nc1ccccc1[N+](=O)[O-])c1ccc2ccccc2n1	0.441%
O=C(NCc1ccc(F)cc1)c1nn2c(C(F)(F)F)cc(-c3cccs3)nc2c1Cl	0.443%
CCN1CCN(C(=O)Cn2nc(Cc3cccnc3)c3ccccc3c2=O)CC1	1.14%
CC(=O)c1cccc(-c2nc(Nc3ccc(Oc4ccccc4)cc3)c3ncn(-c4ccsc4)c3n2)c1	5.34% (active)

Compound	activation
CC(Nc1n[nH]c(=O)[nH]c1=O)C(=O)N/N=C/c1cccnc1 (configuration not stated)	-0.752%
COCCn1c(C)cc(C(=O)CSc2nnc3scc(-c4ccc(C)cc4)n23)c1C	1.12%
O=C1CCC(CCNCCOc2ccc(F)cc2)N1CCc1ccccc1 (configuration not stated)	-0.404%
c1ccc(-c2nc(-c3cccs3)[nH]c2-c2cccs2)cc1	6.25% (active)
Cc1cccc(C)c1OCC(=O)OCCNC(=O)c1cccnc1	2.35%
O=C(NCCN1CCOCC1)C(=O)NCC1OCCCN1S(=O)(=O)c1ccccc1 (configuration not stated)	-0.042%
CCN(CC)C(=O)C1c2ccccc2C(=O)N(CCOC)C1c1c[nH]c2ccccc12 (configuration not stated)	-0.555%
NC(=O)NC(=O)COC(=O)/C=C/c1ccccc1Cl	1.72%
COc1ccc(NC(=O)Cn2nnc(-c3ccccc3NC(=O)c3cccc(C)c3)n2)cc1	-0.639%
COc1ccccc1N=Cc1cccc(O)c1O	-0.891%
O=C1NCCN(Cc2ccc(-c3ccccc3)cc2)C1CC(=O)N1CCCCC1 (configuration not stated)	12.2% (active)
COc1cccc(C(=O)NC(=S)Nc2ccccc2OC)c1	-0.111%
CCOC(=O)C(C#N)C(C#N)(C(=O)OCC)C1CCCCC1=O (configuration not stated)	2.95%
CCC(C)(C)NC(=O)CN(C(=O)c1csnn1)c1cccc(C)c1C	-1.04%
Cn1c(/C=C2\C(=O)Nc3ccccc32)nc2ccccc2c1=O	1.31%
C#CCOc1ccc(Br)cc1/C=C1\NC(=S)N(C)C1=O	5.86% (active)
CCOC(=O)c1sc2nc(SCc3ccc(Cl)cc3)n(Cc3cccc(Cl)c3)c(=O)c2c1C	-0.446%
Cn1c(SCC(=O)NC(Cc2ccccc2)C(=O)O)nnc1-c1ccncc1 (configuration not stated)	-0.851%
CCCn1c(=N)c(C(=O)NCc2ccc(C)cc2)cc2c(=O)n3ccccc3nc21	1.57%
NC(=O)CN(c1ccccc1)S(=O)(=O)c1ccccc1[N+](=O)[O-]	0.204%
C#CCN1C(=O)C(O)(CC(=O)c2ccc(Br)cc2)c2ccccc21 (configuration not stated)	4.05%
